The values that follow come from PubChem BioAssay (NCATS).

“And” between values parts separate entries of the source, which are not always exact repeats. Identical values can stand only once. Records with an inconclusive call do not appear. The source made the active and inactive calls. Unless noted, calls follow the shape of the dose curve; as a rule, active = well fitted curve in the direction sought with a large enough effect; inconclusive = small, poorly fitted or top-dose-only effect, or another doubt; inactive = no such curve, though single readings can be large; an effect the other way counts as inactive or inconclusive.

Assay [1] is described as follows: qHTS Assay for Lipid Storage Modulators (AID 1519; calls by dose curve; as to activity change, negative = inhibition: % is scaled to controls: 0 for no effect and ±100 for the full control effect). To be noted: Drosophila S3 cells, BODIPY lipid droplet/cell ratio, laser cytometry, cells loaded with oleic acid. In short, it runs like this: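 Cells seeded at 5,000 per well were treated with compounds over a concentration series and loaded with oleic acid (400 uM, as added). Lipid droplet fluorescence (488 nm excitation, 500-530 nm channel) was read by laser-scanning cytometry and normalized to 20 uM Triacsin C.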
A general note: qHTS replaces the single test concentration by a dilution series.

Assay [2] in a line: Validation of Assay for Modulators of Lamin A Splicing (AID 1459; active = well fitted curve in the direction sought with a large enough effect in the signal ratio; the % refers to the signal ratio;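 also: cells exposed to compound for two days before reading; 0% is about no effect; ratio rise marks activators and ratio drop marks inhibitors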). To be noted: Lamin A splicing dual RFP/GFP fluorescence reporter; series mostly up to 9.22 µM. In short, it runs like this: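 Dual-reporter HeLa S3 line (lamin A-EGFP minigene, DsRed2) treated with compounds 48 hrs, 0.5% DMSO final. Endpoint: EGFP/DsRed2 total intensity ratio from laser-scanning microplate cytometry.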

Assay [3] deals with DNA repair nuclease/redox regulator APEX1 (Homo sapiens) (UniProt P27695). Briefly: qHTS Validation Assay for Inhibitors of the Human Apurinic/apyrimidinic Endonuclease 1 (APE1) (AID 1705;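 also: TAMRA fluorescence gain over two minutes as APE1 cuts a quenched THF abasic duplex; % is scaled to controls: 0 for no effect and ±100 for the full control effect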). To be noted: purified APE1 endonuclease activity, fluorescence, titration; series mostly up to 57.1 µM. The method in brief:
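Substrate: 50 nM final fluorophore/quencher THF-abasic duplex. Enzyme preincubated with compounds 15 min, RT. Progress derived from fluorescence difference, third minus first kinetic read.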

The nature of assay [4]: Counterscreen for APE1 Inhibitors: Fluorescent Dye Displacement Validation Assay (AID 1707).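 Also: plate controls were ThO with dsDNA and no compound for no effect and ThO without dsDNA for full effect.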 To be noted: fluorescent dye displacement from DNA; series mostly up to 57.1 µM. The method in brief:
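Loss of Thiazole Orange fluorescence marks promiscuous DNA binders. The dye (250 nM) is mixed with 50 nM abasic-site dsDNA in pH7.5 Tris buffer containing MgCl2, then compounds are added and emission is read once.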
(A counterscreen serves to expose hits that act by an unwanted route or on another target.)

The target in assay [5] is Endonuclease 4 (Escherichia coli (strain K12)) (UniProt P0A6C1). Nature of the assay: Counterscreen for APE1 Inhibitors: qHTS Validation Assay for Inhibitors of Endonuclease IV (AID 1708). Also: % is scaled to controls: 0 for no effect and ±100 for the full control effect. To be noted: E. coli endonuclease IV, DNA cleavage fluorescence; series mostly up to 57.1 µM. The method in brief: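 Incision of a double-stranded 50 nM TAMRA/BHQ-2 abasic substrate was followed kinetically (525/598 nm, reads every 60 s) after 15 min enzyme–compound preincubation with 2 nM EndoIV in pH 7.5 Tris buffer with MgCl2, DTT and Tween-20; concentration-response format.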

Assay [6] can be described thus: qHTS for differential inhibitors of proliferation of Plasmodium falciparum line 3D7 (AID 1876).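 Also: parasite growth measured after three days of culture; 0% = vehicle wells and -100% = reference inhibitor wells.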 To be noted: P. falciparum 3D7 proliferation inhibition; series mostly up to 28.7 µM.
Assay [7] deals with Alpha-galactosidase A (Homo sapiens) (UniProt P06280). Nature of the assay: Counterscreen for Glucocerebrosidase Inhibitors: qHTS Assay for Human alpha-Galactosidase at pH 4.5 (AID 992). Also: 0% is about no effect. To be noted: purified enzyme, fluorogenic substrate; series mostly up to 76.9 µM. The method in brief: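 Each compound is preincubated briefly with 2 nM enzyme before substrate addition (80 uM); plates then sit 20 min at ambient temperature, are quenched with 1M NaOH/1M glycine, and read fluorometrically.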
Alpha-galactosidase A (Homo sapiens), sequence (P06280 whole entry, looked up): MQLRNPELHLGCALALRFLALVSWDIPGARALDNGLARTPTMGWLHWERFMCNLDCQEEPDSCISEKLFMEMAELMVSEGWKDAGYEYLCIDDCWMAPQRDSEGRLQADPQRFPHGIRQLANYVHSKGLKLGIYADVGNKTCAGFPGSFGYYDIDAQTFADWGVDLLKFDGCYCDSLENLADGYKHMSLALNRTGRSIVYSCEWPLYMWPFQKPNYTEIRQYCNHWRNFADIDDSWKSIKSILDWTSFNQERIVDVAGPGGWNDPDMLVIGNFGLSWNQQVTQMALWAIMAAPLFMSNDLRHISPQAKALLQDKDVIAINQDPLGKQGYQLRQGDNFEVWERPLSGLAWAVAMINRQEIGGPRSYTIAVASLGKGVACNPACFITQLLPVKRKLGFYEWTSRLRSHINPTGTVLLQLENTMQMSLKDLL

For assay [8], the target named is alpha-glucosidase (Oryza sativa, rice) (UniProt Q653V4). Nature of the assay: Counterscreen for Glucocerebrosidase Inhibitors: qHTS Assay for Rice alpha-Glucosidase at pH 5.0 (AID 997).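 Also: 0% = full activity with enzyme and -100% = basal without enzyme.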 To be noted: rice alpha-glucosidase enzyme activity; series mostly up to 76.9 µM. In short, it runs like this:
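Endpoint fluorogenic assay at pH 5.0: compounds (0.7 nM to 77 uM) titrated against 4 nM rice enzyme and 400 uM 4-MU-alpha-glucoside for 20 min at room temperature; NaOH/glycine stop, read ex 365/em 440 nm, Hill-fitted AC50.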

Assay [9] is described as follows: qHTS for differential inhibitors of proliferation of Plasmodium falciparum line 7G8 (AID 1815).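 Also: parasite growth measured after three days of incubation; plate controls were vehicle wells for no effect and reference inhibitor wells for full effect.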 To be noted: Plasmodium falciparum 7G8 proliferation inhibition; series mostly up to 28.7 µM.
Assay [10] is described as follows: qHTS for differential inhibitors of proliferation of Plasmodium falciparum line GB4 (AID 1816).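 Also: parasite growth measured after 72 h incubation; 0% = vehicle DMSO and -100% = reference inhibitor.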 To be noted: Potency: Plasmodium falciparum GB4 proliferation inhibition; series mostly up to 28.7 µM.
Setting [11] is: measured here: cell count channel max response.
[12] abbreviates: measured here: lipid channel max response.

DNA repair nuclease/redox regulator APEX1 (Homo sapiens), sequence (P27695 whole entry, looked up): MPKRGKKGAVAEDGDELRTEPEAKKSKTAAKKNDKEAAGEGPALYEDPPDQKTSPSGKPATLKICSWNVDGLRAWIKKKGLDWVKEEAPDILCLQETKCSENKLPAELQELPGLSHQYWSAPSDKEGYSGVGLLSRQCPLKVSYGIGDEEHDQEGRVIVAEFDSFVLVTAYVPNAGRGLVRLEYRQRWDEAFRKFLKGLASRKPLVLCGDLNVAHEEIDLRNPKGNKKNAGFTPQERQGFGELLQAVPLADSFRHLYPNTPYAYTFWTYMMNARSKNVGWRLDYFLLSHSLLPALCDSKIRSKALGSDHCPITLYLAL

As to `O=C(OCC(O)CO)c1ccccc1Nc1ccnc2cc(Cl)ccc12` (stereo not drawn), in assay [1] (at 57.5 µM (top of the series)), the activity change, negative = inhibition is 0.748% (inactive). The max response in [1] (setting [11]) was 5.57%; in [1] (setting [12]), 7.83%.
On to `CC(C)(C(=O)c1cccnc1)c1cccnc1`, for which the activity change, negative = inhibition in [1] (at 25.7 µM (top of the series)) was -6.04% (inactive). Besides, the max response in assay [1] (setting [11]) is -12.6%; in assay [1] (setting [12]), -17.9%.
`COC(=O)[C@H]1[C@H]2C[C@H]3c4[nH]c5ccccc5c4CCN3C[C@H]2CC[C@@H]1O`: the outcome in [2], in assay [4] and in assay [5] was inactive. For the same compound, the Potency result in [3] and in assay [6] was “inactive” each time.
Regarding `CC(C)(Oc1ccc(Cl)cc1)C(=O)O`, the activity change, negative = inhibition in [1] (at 25.7 µM (top of the series)) is -1.74% (inactive). Further, the max response in assay [1] (setting [11]) was 1.11%; in [1] (setting [12]), -1.85%.
With `C1CCc2nnnn2CC1`, the compound was classed as inactive in [7], in assay [8], in [2], in assay [4] and in assay [5]. Besides, the values for the activity change, negative = inhibition in assay [1] (at 25.7 µM (top of the series)) and in assay [1] (at 57.5 µM (top of the series)) were 0.501% (inactive) and 0.8% (inactive), respectively. In addition, the max response was 12.5% and 9.15% in [1] (setting [11]); 18% and 12.4% in assay [1] (setting [12]). Moreover, the Potency entry in assay [3], in assay [9], in assay [10] and in assay [6] was “inactive” each time.
On to `N[C@@H](Cc1cnc[nH]1)C(=O)O`, for which the compound was classed as inactive in [7], in assay [8], in [2], in [4] and in assay [5]. Further, the Potency entry in assay [3], in assay [9], in assay [10] and in [6] was “inactive” each time.
With `Cc1cccc(C)c1NC(=O)CN1CCN(CCCC(c2ccc(F)cc2)c2ccc(F)cc2)CC1`, the activity change, negative = inhibition in assay [1] (at 25.7 µM (top of the series)) was -4.87% (inactive). Further, the max response in [1] (setting [11]) is -22.3%; in assay [1] (setting [12]), -28.7%.
For `NCCc1ccn[nH]1` the same measures were -0.85% (inactive), 12.5% and 11.2%.
Take `Cc1c(C(N)=O)cc([N+](=O)[O-])cc1[N+](=O)[O-]`: the activity change, negative = inhibition in assay [1] (at 57.5 µM (top of the series)) is 9.82% (inactive). The values for the max response in assay [1] (setting [11]) and in assay [1] (setting [12]) were 12.8% and 29.3%, respectively.
For `Oc1c(I)cc(I)c2cccnc12` the same measures were -2.05% (inactive), 9.29% and 10.6%.
For the compound `O=C(CCCN1CCC(O)(c2ccc(Br)cc2)CC1)c1ccc(F)cc1`, the activity change, negative = inhibition in assay [1] (at 25.7 µM (top of the series)) was -4.42% (inactive). In addition, the max response in assay [1] (setting [11]) was -5.85%; in [1] (setting [12]) it was -9.42%.
Take `COc1ccc(OC)c(C(O)CNC(=O)CN)c1` (stereo not drawn): the activity change, negative = inhibition in [1] (at 57.5 µM (top of the series)) is 8.05% (inactive). Moreover, the max response in [1] (setting [11]) worked out at 10.1%; in assay [1] (setting [12]) it was 23.2%.
Consider `CC1(C)CCC(NC(=O)[C@@H](N)CCC(=O)O)CC1`, for which the compound was classed as inactive in assay [2], in [4] and in assay [5]. Besides, the Potency entry in assay [3], in assay [9], in [10] and in assay [6] was “inactive” each time.
`OCc1ccccc1O`: the activity change, negative = inhibition in [1] (at 57.5 µM (top of the series)) was 1.86% (inactive). For the same compound, the max response in assay [1] (setting [11]) is -8.44%; in assay [1] (setting [12]), 0.187%.
With `O=C(O)c1cc2cc(Cc3cccnc3)ccc2o1`, the compound was classed as inactive in assay [7], in [8], in assay [2], in assay [4] and in assay [5]. Further, the Potency result in assay [3], in [9], in assay [10] and in assay [6] was “inactive” in each case.
